In the library only some 4.1% were active in any assay of this set; here they are far more common.
hgDAF12 agonist = hgDAF-12 agonism, primary luciferase screen; HEK293 GAL4-hgDAF12 UAS-luciferase reporter, agonist luminescence; normalized to butyrate control; activation, % at 6.8 µM; 370,000 compounds, 1.8% hits; AID 687014;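 active = activation above a cutoff set at the mean of all screened compounds plus 3 SD, cut at about 10% in these data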;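 also: 0% = DMSO wells and 100% = sodium butyrate wells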
hcDAF12 agonist = activates DAF-12 receptor from parasite H. contortus | HEK293 hcDAF-12 lit1-tk-luc reporter, luminescence; 0% DMSO, 100% Δ7-dafachronic acid | activation, % at 6.8 µM | 370,000 compounds, 1.4% hits;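 active = activation above the mean of all tested compounds plus 3 SD, cut at about 5.5% in these data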;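 also: 100% = response to 3 µM Δ7-dafachronic acid high control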
DAX1 inh-1 = inhibits human nuclear receptor DAX1 | P51843 | HEK293 Gal4-DAX1 luciferase reporter, luminescence | inhibition, % at 6.75 µM | 340,000 compounds, 0.99% hits | AID 504766;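 active = inhibition above the mean over all tested compounds plus 3 SD, cut at about 4.2% in these data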;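 also: 0% = DAX1-transfected cells with DMSO and 100% = empty-vector control cells with DMSO; inhibition shows as a rise in luminescence from relieved DAX1 repression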
Target sequence (P51843 207-470 limits assumed): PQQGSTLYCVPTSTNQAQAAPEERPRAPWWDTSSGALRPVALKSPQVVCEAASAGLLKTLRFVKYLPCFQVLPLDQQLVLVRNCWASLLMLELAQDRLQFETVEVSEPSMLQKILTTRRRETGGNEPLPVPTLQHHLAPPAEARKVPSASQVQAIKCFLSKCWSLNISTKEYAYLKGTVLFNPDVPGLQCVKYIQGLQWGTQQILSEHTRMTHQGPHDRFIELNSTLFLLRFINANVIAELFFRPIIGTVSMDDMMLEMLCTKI
DAX1 inh-2 = DAX1 (NR0B1) inhibition, primary screen. 370,000 compounds, 1.1% hits. inhibition, % at 6.8 µM. HEK293T StAR-luciferase reporter, SF-1/DAX-1 repression relief. AID 652010;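 active = inhibition above the mean over all tested compounds plus 3 SD, cut at about 3.6% in these data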;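 also: 0% = DAX-1 cells with DMSO and 100% = cells lacking DAX-1 with DMSO; higher inhibition means more luminescence from relief of DAX-1 repression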
ssDAF12 agonist = activates DAF-12 receptor from parasite S. stercoralis; HEK293 ssDAF-12/GRIP1 lit1-tk-luc reporter, luminescence; % of 3 µM dafachronic acid response; activation, % at 6.8 µM; 370,000 compounds, 1% hits;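 active = activation above the mean over all tested compounds plus 3 SD, cut at about 0.9% in these data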;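 also: 0% = DMSO-only wells and 100% = 3 µM delta7-dafachronic acid wells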
An asterisk follows results filed as active; nt = not tested or not shown.

SMILES | hgDAF12 agonist | hcDAF12 agonist | DAX1 inh-1 | DAX1 inh-2 | ssDAF12 agonist
CCOc1ccc2nc(SCC3CC3(Cl)Cl)[nH]c2c1 (centres undefined) | 11.6* | 1.3 | 5.1* | 0.2 | -1.3
COc1cccc(C(=O)NNC(=O)c2ccc3ccccc3c2O)c1 | 4.2 | 4.2 | -0.8 | 0.3 | 1.6*
N=C1C(=O)OCC1c1ccccc1NC(=O)c1ccc(F)cc1 (centres undefined) | -0.6 | 0.1 | 1.0 | -0.5 | 0.3
COc1cccc(C(=O)N/N=C(\C)c2ccc(NC(=O)Cc3ccccc3)cc2)c1OC | 8.5 | 3.8 | 1.5 | 3.8* | -0.3
O=C(Nc1cccc(-c2cn3cccnc3n2)c1)c1ccc2c(c1)OCO2 | 4.1 | -1.4 | 0.7 | -1.1 | -1.9
COc1ccccc1Nc1cc2cc(Br)ccc2c(=O)[nH]1 | 2.5 | 6.2* | 1.0 | 0.3 | -0.4
Cc1nc2c(-c3ccc(F)cc3)cnn2c(N)c1-c1ccc(F)cc1 | -3.6 | -0.6 | 4.3* | -0.3 | -1.6
COc1ccc(CNS(=O)(=O)c2ccccc2Br)c(OC)c1 | 1.0 | -0.2 | nt | -0.1 | -0.9
C[C@@]12C[C@@H]3C(=O)N(Cc4ccccc4)CC(=O)N3[C@@H]1N(S(=O)(=O)c1ccccc1)c1ccccc12 | -1.0 | -2.6 | nt | 0.0 | -1.4
Cc1c(C(=O)NC(C)c2ccccn2)oc2c(Cl)cccc12 (centres undefined) | -0.7 | 5.2 | -1.5 | -0.8 | -0.3
C=CCn1c(SCC(C)=O)nnc1-c1ccc2ncccc2c1 | -2.5 | -1.0 | 4.9* | -0.2 | -1.1
CCOC(=O)CSc1nnc2c3ccccc3n(C)c2n1 | 0.5 | -0.8 | -0.8 | -0.2 | -1.0
COC(=O)c1cc(C2(c3c[nH]c4ccccc34)CCN(C(=O)OC(C)(C)C)CC2)n2ccccc12 | 2.0 | 0.6 | nt | -0.8 | -0.8
CCOc1ccc(N(CC(=O)Nc2c(C)n(C)n(-c3ccccc3)c2=O)S(=O)(=O)c2ccc(C(C)(C)C)cc2)cc1 | -3.0 | -1.2 | nt | -1.4 | -1.4
CCc1ccc(NC(=O)Nc2ccc3c(c2)CCC3)cc1 | 3.5 | -0.2 | 0.4 | 3.7* | -0.9
Cc1sc(NC(=O)c2ccccc2F)c(CN2CCCCC2)c1C | 8.5 | 6.2* | -0.9 | 0.7 | -0.7
O=C(COc1ccc(Br)cc1Br)NC(=O)NC1CCCC1 | 7.2 | 5.3 | 4.1 | 4.0* | -0.5
CCN(CC(=O)Nc1ccccc1C(F)(F)F)C(=O)c1ccc(N2C(=O)CCC2=O)cc1 | 0.0 | 1.2 | 0.0 | 0.5 | -1.3
Fc1ccc(-c2nnc(NC3=NCCCCC3)o2)cc1 | -3.5 | 1.9 | -3.7 | -0.5 | -1.7
O=C1N2CCc3ccccc3C2CS(=O)(=O)N1Cc1ccc(F)cc1 (centres undefined) | -1.6 | -3.0 | nt | -1.2 | -0.6
CCC[C@H]1[C@@H](OC(=O)NCCc2ccccc2)CC[C@@]23CCCN2C(=O)CCC[C@@H]13 | -3.9 | 0.0 | nt | nt | -1.7
CCNC(=S)N1CCCC(c2nc3ccc(C)cc3[nH]2)C1 (centres undefined) | -0.4 | 0.4 | -0.7 | -1.2 | -1.0
Cc1ccc(NC(=O)c2sc3nc(CCl)[nH]c(=O)c3c2C)c(C)c1 | 3.2 | 1.7 | -0.6 | 3.7* | -0.9
C/C(=N\NC(=O)c1c(Cl)cnn1C)c1cccnc1 | 5.6 | 1.5 | 2.2 | 4.3* | -1.4
COc1ccc(CNC(=O)Cc2csc(Nc3nc(=S)[nH]c4ccccc34)n2)cc1 | -3.1 | 4.6 | 1.3 | 0.7 | 1.0*
SMILES | hgDAF12 agonist | hcDAF12 agonist | DAX1 inh-1 | DAX1 inh-2 | ssDAF12 agonist
Cn1cccc1C(=O)NCCc1ccccc1 | 13.2* | 4.2 | 0.3 | 2.3 | -0.4
C=CCN=C1NC(c2cccc(F)c2)C(C(=O)OC)=C(C)N1Cc1ccccc1C(F)(F)F (centres undefined) | -1.7 | -2.3 | nt | -1.2 | -0.9
CCN1CCCC1CNS(=O)(=O)c1ccc(F)c(Cl)c1 (centres undefined) | 3.7 | -1.6 | 4.4* | 0.1 | -0.9
O=C(c1cc2cc(F)ccc2[nH]1)N1CCC(Cc2ccccc2)CC1 | 0.9 | 5.0 | 0.9 | 0.3 | 0.9*
COc1ccc(CNC(=O)c2cc(C)nn2-c2ccccc2)cc1 | -2.1 | -0.1 | 6.7* | 0.1 | -1.1
NC(=O)c1cc(Cc2ccccc2)sc1NC(=O)c1ccco1 | 12.8* | 2.7 | 2.1 | 2.4 | -0.3
Cc1noc(C)c1COc1ccc(C(=O)Nc2cccnc2)cc1 | 0.5 | -1.7 | -0.8 | -0.8 | -1.9
O=C(Cc1ccc2c(c1)CCCC2)Nc1ccc2ccccc2c1 | 3.5 | 5.7* | 0.1 | 2.0 | 0.6
Oc1ccc(-c2cc(-c3ccc(O)cc3)nc(-c3ccccc3)n2)cc1 | 2.1 | -2.5 | 1.7 | -0.8 | -2.0
CC(=O)Cc1nsc(Nc2ccc(F)cc2)n1 | 2.9 | 0.2 | -0.2 | 0.2 | -1.7
O=[N+]([O-])c1ccccc1Nc1nc(-c2cccnc2)cs1 | 4.5 | 5.6* | 1.2 | -0.3 | 0.0
CCCC(=O)N1CCC[C@]2(CC[C@H](CCC(=O)OCC)O2)C1 | -0.7 | 0.6 | nt | -0.7 | -0.6
CCOc1ccc2nc(Cl)c(C3CC(c4ccco4)=NN3S(=O)(=O)c3ccccc3)cc2c1 (centres undefined) | 2.3 | -1.2 | -0.8 | 0.2 | 1.4*
c1ccc(-c2ncc(-c3ccn[nH]3)s2)cc1 | 22.3* | 5.4 | -0.1 | 5.4* | 2.0*
COc1cc(N2CCOCC2)ncn1 | 0.8 | -0.2 | 4.8* | 0.0 | -0.1
Cc1sc2nc(CN3CCOCC3)nc(NS(=O)(=O)c3ccccc3)c2c1C | 1.9 | -1.0 | 6.3* | -0.1 | -1.0
CC(=O)c1cc(-c2ccc3[nH]ccc3c2)c(=O)n2c1CCC2 | -1.4 | 1.3 | nt | -0.1 | -1.7
Cc1nn(CCC(=O)NNC(=O)Nc2ccccc2)c(C)c1[N+](=O)[O-] | 0.1 | -1.2 | nt | -0.5 | -1.5
CCOc1ncccc1C(=O)NCc1ccccc1Cl | 0.8 | -0.9 | 5.7* | 0.0 | -2.1
Cc1ccc(C(=O)NCc2ccc3c(c2)OCO3)c(C)c1 | 3.4 | -0.1 | -1.1 | 0.5 | -1.2
c1ccc(OCCSc2nc3ccccc3[nH]2)cc1 | 1.0 | -0.7 | 4.7* | 0.2 | -1.4
N#C/C(=C/c1ccc(Br)s1)C(=O)NCCc1c[nH]c2ccccc12 | -1.5 | 6.0* | 0.0 | -0.4 | 0.2
C/C(=N\NS(=O)(=O)c1ccc([N+](=O)[O-])cc1)c1ccc(NC(=O)c2ccco2)cc1 | 12.4* | 0.2 | 1.6 | 4.3* | -1.3
CC(=O)CC[C@@H]1CC[C@]2(CCCN(S(C)(=O)=O)C2)O1 | 0.7 | 1.1 | nt | -0.6 | -0.6
Fc1c(F)c(F)c(CSc2nc3ccccc3[nH]2)c(F)c1F | 2.1 | -2.4 | -0.8 | 0.2 | -0.9
SMILES | hgDAF12 agonist | hcDAF12 agonist | DAX1 inh-1 | DAX1 inh-2 | ssDAF12 agonist
Cc1cccc(NC(=O)Nc2ccc3c(c2)CCC3)c1 | 5.8 | 0.5 | 1.2 | 4.1* | -1.1
COC[C@@H]1CCCN1c1cccc2c1S(=O)(=O)N(C1CC1)CCCO2 | -1.5 | -0.8 | nt | -0.2 | -1.0
Cc1cc(Br)ccc1OCC(=O)NC1CCCC1 | -3.5 | -4.3 | -2.0 | -6.8 | -1.9
Cc1ccc(C2=CCN(C)C(=O)N2c2ccc(Br)cc2)cc1 | 9.5 | 0.7 | nt | -0.4 | -0.8
COc1ccc(Cn2c(-c3ccccc3)nc3c(c(=O)c4ccccc4n3C)c2=O)cc1 | -1.6 | 3.1 | 0.6 | 0.1 | -0.9
COC(=O)C1CCN(C(=O)C2CC(=O)N(c3ccc(OC)cc3)C2c2ccc(OC)cc2)CC1 (centres undefined) | 0.1 | -2.9 | nt | 0.4 | -1.2
